Assay results published in the supplement of paper PMC7858590.

Each compound was assayed on human monocyte-derived macrophages (polarized) (assay: cell shape (eccentricity) Z-score vs DMSO control; higher = more elongated, M2-like morphology). Conditions: 5 µM; 24 h; macrophage state: M1-polarized (IFNg + TNFa), cytokines present during treatment.
Experimental: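 Primary-screen hits were rescreened on polarized hMDMs with the differentiating cytokines (IL-4 + IL-13 or IFNg + TNFa) kept in the medium during treatment with compound at 5 uM for 24 h. The eccentricity Z-score vs DMSO wells is averaged over experiments.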

Compound | cell shape (Z-score)
O=S(=O)(c1cccc2cnccc12)N1CCNCC1 | 3.08
CC[C@]12CCCN3CCc4c(n(c5ccccc45)[C@@](O)(C(=O)OC)C1)[C@@H]32 | -5.43
CC(C)c1ccccc1Cc1cc(C(=O)Nc2ccc(S(=O)(=O)c3ccccc3C(C)(C)C)cc2)c(O)c(O)c1O | -2.24
CNC(=O)c1cc(Oc2ccc(NC(=O)Nc3ccc(Cl)c(C(F)(F)F)c3)c(F)c2)ccn1 | 12.1
COc1ccc(-c2oc3ccccc3c(=O)c2O)cc1OC | -0.838
C=C[C@@]1(C)CC(=O)[C@]2(O)[C@@]3(C)[C@@H](O)CCC(C)(C)[C@@H]3[C@H](O)[C@H](OC(C)=O)[C@@]2(C)O1 | -1.28
CCCC(=O)Nc1ncnc2c1ncn2[C@@H]1O[C@@H]2COP(=O)(O)O[C@H]2[C@H]1OC(=O)CCC | 0.117
CCC1(C)CC(=O)NC1=O (stereo not drawn) | -7.19
N#Cc1ccc(COC[C@H]2O[C@@H](n3c(NCc4ccc(Cl)c(Cl)c4)nc4c(N)ncnc43)[C@H](O)[C@@H]2O)cc1 | -3.47
O=C(CCc1ccc(O)cc1)c1c(O)cc(O)cc1O | -3.42
COc1cc2nccc(Oc3ccc(NC(=O)Nc4cc(C)on4)c(Cl)c3)c2cc1OC | 7.92
COc1cccc2c1C(=O)c1c(O)c3c(c(O)c1C2=O)C[C@@](O)(C(C)=O)C[C@@H]3O[C@H]1C[C@H](N)[C@H](O)[C@H](C)O1 | 8.83
CO[C@H]1C[C@H](O[C@@H]2/C(C)=C/C[C@@H]3C[C@@H](C[C@]4(CC[C@H](C)[C@@H](C5CCCCC5)O4)O3)OC(=O)[C@@H]3C=C(C)/C(=N/O)[C@H]4OC/C(=C\C=C\[C@@H]2C)[C@]43O)O[C@@H](C)[C@@H]1O | 17.6
